For 29 molecules, Potency, activity change, negative = inhibition and outcome results are on record in PubChem BioAssay (NCATS).

For assay [1], the system named is Zika virus NS2B-NS3 protease (unlinked complex). The assay can be described thus: Primary screen GU Rhodamine qHTS for Zika virus inhibitors: Unlinked NS2B-NS3 protease assay (AID 1347159). Note: nearly all actives have a fitted effect of over 60% in size. In a few lines:
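Compounds, tested up to 114 microM, were incubated for 15 minutes with 25 nM unlinked NS2B-NS3 protease at pH 8.0. Cleavage of 1.5 microM Rhodamine110 substrate was then followed by fluorescence for 15 minutes.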

Assay [2] relates to Zika virus NS2B-NS3 protease (linked construct). The assay can be described thus: Primary screen NINDS Rhodamine qHTS for Zika virus inhibitors (AID 1347160). Note: nearly all actives have a fitted effect of over 55% in size. In a few lines: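 Percent inhibition, normalized to uninhibited and enzyme-free controls, is fitted to a 4-parameter Hill equation. Fluorescence change comes from a 15-min cleavage of 1.5 microM bis-peptide Rhodamine110 substrate by 25 nM linked NS2B-NS3 at room temperature.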

Results filed as inconclusive are left out. Activity calls are given as the source filed them. Calls come from the whole dose curve; as a rule, active = well fitted inhibition curve with a large enough effect; inconclusive = small, poorly fitted or top-dose-only effect; inactive = no such curve, though single readings can be large or run the other way.
% is set by controls: 0 for no effect and ±100 for the full control effect; potency is the fitted concentration of half-maximal effect.

Regarding `O=C(NC/C=C/CN1CCN(c2cccc(Cl)c2Cl)CC1)c1ccc(-c2ccccn2)cc1`, the Potency result in assay [1] and in assay [2] was “inactive” in each case.

Turning to `CC(=O)[C@@H]1C[C@H](C(C)(C)O[C@@H]2O[C@H](CO)[C@@H](O)[C@H](O)[C@H]2O)CC[C@@]2(CO)OC(=O)C[C@@H]12`, the Potency result in assay [1] and in assay [2] was “inactive” each time.

On to `CCCC1=CC2=C(CO1)C(=O)C(C)(O)C(OC(=O)c1c(C)cc(OC)cc1O)C2` (stereo not drawn), for which the Potency result in assay [1] and in assay [2] was “inactive” in each case.

`C/C(=C\CCC(C)C1CC(O)C2(C)C3CCC4C(C)(C)C(OC5OCC(O)C(O)C5O)CCC45CC35CC(O)C12C)C(=O)O` (stereo not drawn): the Potency result in assay [1] and in assay [2] was “inactive” each time.

As for `C=C[C@H]1[C@H](O[C@@H]2O[C@H](CO)[C@@H](O)[C@H](OC(=O)/C=C/c3ccc(O)c(OC)c3)[C@H]2O)OC=C2C(=O)OCC[C@]21O`, the Potency result in assay [1] and in assay [2] was “inactive” in each case.

For the molecule `COc1cc(/C=C/C(=O)O[C@H]2C[C@@H]3C(C(=O)O)=CO[C@@H](O[C@@H]4O[C@H](CO)[C@@H](O)[C@H](O)[C@H]4O)[C@@H]3[C@H]2C)ccc1O`, the Potency result in assay [1] and in assay [2] was “inactive” throughout.

For the molecule `C[C@H](O)C(O)(C(=O)OCc1ccccc1NC(=O)CCC(N)C(=O)O)[C@H](C)O` (stereo partly drawn), the Potency entry in assay [1] and in assay [2] was “inactive” in each case.

Regarding `CC1CCCCCCCc2cc(O)cc(O)c2C(=O)O1` (stereo not drawn), the Potency was 39.8 µM (active) in assay [1] and 15.8 µM (active) in assay [2].

For `O=C(C1OC1/C=C/c1ccc2c(c1)OCO2)N1CCCCC1` (stereo not drawn), the Potency entry in assay [1] and in assay [2] was “inactive” each time.

`CC1(C)OC(=O)C=C[C@@]2(C)C1CC(=O)[C@]1(C)C2CC[C@@]2(C)[C@H](c3ccoc3)OC(=O)[C@H]3O[C@]321` (stereo partly drawn): the Potency entry in assay [1] and in assay [2] was “inactive” throughout.

With `O=C(Nc1cc(-c2ccccc2)nn1-c1ccccc1)c1ccc([N+](=O)[O-])cc1`, the Potency entry in assay [1] and in assay [2] was “inactive” throughout.

`CCCCC(=O)N1c2ccccc2NC2=C(C(=O)CCC2)C1c1ccccc1Cl` (stereo not drawn): the Potency entry in assay [1] and in assay [2] was “inactive” in each case.

For the molecule `CN(C)CC(c1ccc(O)cc1)C1(O)CCCCC1` (stereo not drawn), the Potency result in assay [1] and in assay [2] was “inactive” throughout.

For the molecule `CCC(C)C(=O)O[C@H]1C[C@](C)(O)[C@]23OC(C)(C)[C@H](C[C@H](OC(=O)c4ccccc4)[C@]2(COC(C)=O)[C@H]1OC(=O)C(C)CC)[C@H]3OC(C)=O` (stereo partly drawn), the Potency entry in assay [1] and in assay [2] was “inactive” throughout.

As for `CC(=O)OC1C(C)C2C(OC3OC(CO)C(O)C(O)C3O)OC=C(C(=O)O)C2C1OC(=O)c1ccccc1` (stereo not drawn), the Potency entry in assay [1] and in assay [2] was “inactive” in each case.

Consider `COc1cc(C2Oc3c(OC)cc(/C=C/C(=O)OC4CC(O)(C(=O)O)CC(O)C4O)cc3C2CO)ccc1O` (stereo not drawn), for which the Potency result in assay [1] and in assay [2] was “inactive” in each case.

For the molecule `COC(=O)[C@H](Cc1ccc([N+](=O)[O-])cc1)NC(=O)c1cccc2ccccc12`, the Potency result in assay [1] and in assay [2] was “inactive” in each case.

Turning to `C[C@@H]1O[C@@H](O[C@H]2[C@H](O)[C@@H](O[C@@H]3O[C@H](CO)[C@H](O)[C@H](O)[C@H]3O)[C@H](O[C@H]3CC[C@@]4(C)C(CC[C@]5(C)C4CC=C4[C@@H]6CC(C)(C)CC[C@]6(C(=O)O[C@@H]6O[C@H](CO)[C@@H](O)[C@H](O)[C@H]6O)CC[C@]45C)C3(C)C)O[C@@H]2C(=O)O)[C@H](O)[C@H](O)[C@H]1O` (stereo partly drawn), the Potency entry in assay [1] and in assay [2] was “inactive” throughout.

In the case of `CC1=CC23[C@H](C=C(C(=O)O)[C@@H]2COC(=O)[C@]3(O)CO)[C@@H]1C` (stereo partly drawn), the Potency result in assay [1] and in assay [2] was “inactive” throughout.

For the molecule `CC1=C[C@H](O)[C@H]2C(C)(C)CCC[C@]2(C)[C@@]1(O)CO`, the Potency result in assay [1] and in assay [2] was “inactive” in each case.

As for `C=C1CCc2occ(C)c2[C@H]2[C@H]1[C@@]13O[C@@]1(C[C@@H](C)[C@H]3OC(C)=O)[C@H]1O[C@@]21C`, the Potency entry in assay [1] and in assay [2] was “inactive” throughout.

Take `CC(C)=CCC[C@](C)(O[C@@H]1O[C@H](CO[C@@H]2O[C@@H](CO)[C@H](O)[C@H]2O[C@@H]2OC[C@@H](O)[C@H](O)[C@H]2O)[C@@H](O)[C@H](O)[C@H]1O)[C@H]1CC[C@]2(C)[C@@H]1[C@H](O)CC1[C@@]3(C)CC[C@H](O[C@@H]4O[C@H](CO)[C@@H](O)[C@H](O)[C@H]4O[C@@H]4O[C@H](CO)[C@@H](O)[C@H](O)[C@H]4O)C(C)(C)C3CC[C@]12C` (stereo partly drawn): in assay [1], the activity change, negative = inhibition is 0.816% [at 19.1 µM] (inactive). For the same molecule, the outcome in assay [2] is “inactive [at 10.7 µM]”.

Regarding `CCC1(O)CC2c3cc(OC)c(OC)cc3CCN2CC1CC(C)C` (stereo not drawn), the Potency entry in assay [1] and in assay [2] was “inactive” throughout.

As to `CC(=O)O[C@H]1[C@H](O[C@H]2CC[C@]34C[C@]35CC[C@]3(C)[C@@H]([C@@]6(C)CC[C@@H](C(C)(C)O)O6)[C@@H](O)C[C@@]3(C)[C@@H]5C[C@H](O[C@@H]3O[C@H](CO)[C@@H](O)[C@H](O)[C@H]3O)[C@H]4C2(C)C)OC[C@@H](OC(C)=O)[C@@H]1O`, the Potency result in assay [1] and in assay [2] was “inactive” throughout.

Take `C=C1CC[C@@H]2[C@@](C)(CO[C@@H]3O[C@H](CO)[C@@H](O)[C@H](O)[C@H]3O)[C@H](O)CC[C@@]2(C)[C@@H]1CC/C(C)=C/CO[C@@H]1O[C@H](CO)[C@@H](O)[C@H](O)[C@H]1O`: the Potency entry in assay [1] and in assay [2] was “inactive” throughout.

For the molecule `COc1ccnc(CCc2nc3ncccc3[nH]2)c1`, the Potency entry in assay [1] and in assay [2] was “inactive” each time.

As to `C[C@]1(OC(=O)/C=C\c2ccc(O)cc2)C[C@@H](O)[C@]2(O)C=CO[C@@H](O[C@@H]3O[C@H](CO)[C@@H](O)[C@H](O)[C@H]3O)C12` (stereo partly drawn), the Potency entry in assay [1] and in assay [2] was “inactive” throughout.

Take `Cc1oc(S(=O)(=O)N2CCCCC2)cc1NC(=O)Nc1ccccc1`: the Potency entry in assay [1] and in assay [2] was “inactive” each time.

On to `CC1(C)C2CCC1(C)C(OC(=O)C(O)(CC(=O)O)CC(=O)O)C2` (stereo not drawn), for which the Potency result in assay [1] and in assay [2] was “inactive” throughout.
